Source: PubChem BioAssay
TRPV1 PAM: potentiators of human vanilloid receptor 1 (TRPV1); AID 540277; TRPV1-expressing cells, Fluo-8 calcium influx, capsaicin EC20 potentiation; hit rate 0.02% among 320,000; potentiation, % at 8.33 µM; in the data active = potentiation above about 80%; inconclusive = between about 30% and that limit
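Cells expressing TRPV1 were dye-loaded with Fluo-8 and read kinetically: 10 s baseline, 3 min after compound (agonist portion), then 2 min after EC20 capsaicin (allosteric enhancer portion). Calcium-bound dye fluorescence at 480/520 nm.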
TRHR enhancer: allosterically enhances the human TRH receptor; TRHR cells, fluo-8 calcium fluorescence, EC20 TRH enhancement; hit rate 0.66% among 360,000; enhancement, % at 2 µM; AID 493056; in the data active = enhancement above about 30%
Target sequence (P34981 whole entry, looked up): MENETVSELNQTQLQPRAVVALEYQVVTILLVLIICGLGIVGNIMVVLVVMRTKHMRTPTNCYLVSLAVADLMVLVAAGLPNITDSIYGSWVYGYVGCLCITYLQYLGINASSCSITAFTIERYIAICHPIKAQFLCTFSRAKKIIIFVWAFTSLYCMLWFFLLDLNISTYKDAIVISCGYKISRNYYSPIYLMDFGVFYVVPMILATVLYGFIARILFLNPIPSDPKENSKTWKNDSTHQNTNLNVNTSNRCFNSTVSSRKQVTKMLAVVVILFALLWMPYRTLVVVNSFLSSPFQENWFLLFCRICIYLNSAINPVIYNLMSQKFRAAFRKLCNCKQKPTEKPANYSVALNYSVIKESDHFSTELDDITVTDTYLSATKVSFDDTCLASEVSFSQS
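Enhancer read-out: after compound pinning and an initial kinetic agonist-mode read, an EC20 of TRH (10 nM final) was injected and fluo-8 calcium signal (Ex 480/Em 530) followed at 1 s/cycle for 100 cycles in TRHR-expressing cells.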
TRPV1 ag: activates the human vanilloid receptor TRPV1; activation, % at 8.33 µM; TRPV1-expressing cells, Fluo-8 calcium influx, agonist mode; hit rate 0.19% among 320,000; in the data active = activation above about 80%; inconclusive = between about 30% and that limit
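Fluo-8 calcium influx in TRPV1-expressing cells, kinetic read (ex 480/em 520 nm). Compound added and read 3 min for agonist activity, followed by capsaicin at EC20 final and 2 min further read for enhancement.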
TRPML1 inh: human mucolipin-1 channel inhibition | Q9GZU1 | TRPML1-inducible cells, Ca2+ dye fluorescence, FDSS; active compounds read low; inhibition of EC80 agonist-evoked calcium signal | activity change, negative = inhibition, % (no concentration beside the values) | hit rate 0.02% among 390,000 | AID 624415; in the data active = activity change below about -50%; inconclusive = between about -30% and that limit;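 also: stimulus is agonist 54-4 at its EC80 concentration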
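Tet-induced TRPML1-DL cells loaded with Ca8 no-wash calcium dye were read kinetically on FDSS. Compound addition was followed by EC80 agonist 54-4 (4 uM final); inhibition was read over 110 s.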
TRHR agonist: agonists of human TRH receptor; TRHR cells, calcium flux fluo-8, FDSS agonist mode; hit rate 0.18% among 360,000; activation, % at 2 µM; in the data active = activation above about 30%
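Agonist-mode FDSS calcium read (Ex 480/Em 530, 1 s cycles) in 1536-well TRHR cells with fluo-8 dye, after 10-cycle baseline and 23 nL compound addition; TRH at EC20 (10 nM final) added afterwards for the enhancer phase.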
TRPML1 ag: agonists of human TRPML1 channel; AID 624414; hit rate 0.12% among 410,000; Q9GZU1; TRPML1-expressing cells, Ca2+ dye fluorescence, FDSS; activation, % (concentration not given with the values); in the data active = activation above about 50%; inconclusive = mostly about 30% to 49%
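Agonist activity was taken from a 110 s kinetic Ca2+ dye read on the FDSS after pinning compounds onto TRPML1-DL cells. The cells were seeded at 1,500/well with Tet inducer, incubated about 16 h, then dye-loaded at room temperature.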
Numbers stand for hits; i = inactive; ? = inconclusive; nt = not tested or not shown. An excerpt weighted towards active compounds, which were near 0.99% of everything screened.

SMILES | TRPV1 PAM | TRHR enhancer | TRPV1 ag | TRPML1 inh | TRHR agonist | TRPML1 ag
CC(C)(C)n1ncc2c(=O)n(Cc3cccc(OC(F)F)c3)cnc21 | nt | nt | nt | i | nt | i
COc1ccc(-n2nc(C(=O)NCC(=O)NCC3COc4ccccc4O3)c3ccccc3c2=O)c(OC)c1 (stereo not given) | i | 33 | i | i | i | i
O=C(c1ccc(Br)o1)N1CCN(Cc2ccc3c(c2)OCO3)CC1 | i | i | i | i | i | i
CCOC(=O)c1ccc(NC(=O)Cn2nnc(-c3ccc(C(F)(F)F)cc3)n2)cc1 | nt | 44 | nt | i | i | i
CCN1CCc2c(sc(NC(=O)c3ccc(S(=O)(=O)N(CC)c4ccccc4)cc3)c2C(N)=O)C1 | i | i | i | i | 74 | 61
COc1ccc(S(=O)(=O)c2c(O)c3ccc(C(=O)Nc4ccccc4Cl)cc3[nH]c2=O)cc1 | i | 32 | i | i | i | i
N#CC1=C(N)OC2=C(CC/C2=C\c2ccccc2)C1c1ccccc1 (stereo not given) | i | i | i | i | i | 55
CC(C)Sc1ccc(C(=O)Nc2ccc(F)cc2F)cn1 | i | i | 85 | i | i | i
CCN(CC)CCN(C)c1ccc(/C=C/c2ccnc3ccccc23)cc1 | nt | nt | nt | nt | nt | i
CCCCC(OC(=O)CNC(=O)c1ccccc1)C(=O)Nc1cc(C(F)(F)F)ccc1Cl (stereo not given) | nt | i | nt | nt | i | nt
COc1cc(Cl)c(C)cc1NC(=O)Cc1cccs1 | ? | i | i | i | i | i
CCc1ccc(C2=NN(C(=O)OC)C(O)(C(F)(F)F)C2)cc1 (stereo not given) | i | i | i | i | i | i
COc1ccc(Nc2ncnc3c2oc2ccccc23)cc1 | i | i | 93 | i | i | i
CCO[C@H]1OC(C(N)=O)=C[C@@H](C)[C@@H]1CCCO | i | 33 | i | i | i | i
Cc1cc(N2CCCCC2)nc(N)n1 | i | i | i | i | 41.6 | 55.8
CC1(C)S[C@@H]2C(C(=O)O)NC(=O)N2C1C(=O)O (stereo not given in full) | nt | nt | nt | nt | nt | i
CSc1ccc(/C=C2\C=Cc3ccccc32)cc1 | nt | nt | nt | nt | nt | i
N#C/C(=C/c1ccc(-c2ccc(S(N)(=O)=O)cc2)o1)C(=O)Nc1ccccc1 | i | i | i | i | i | i
CC(C)(C)c1ccc(C(=O)Nc2ccc3c(c2)C(=O)NC3=O)cc1 | i | i | 85.5 | i | i | i
CCCOc1ccc(C(=O)NNC(=S)NC(=O)c2ccccc2)cc1 | i | i | i | i | 37.6 | i
Cn1c(=O)cc2c3c(c(N4CCCCC4)ccc31)C(=O)c1ccccc1-2 | i | i | i | i | i | i
N#C/C(=C\c1ccccn1)c1nc2ccccc2s1 | i | i | ? | i | 45 | i
CN(C)c1cccc(C(=O)N(C)C2CCCN(Cc3ccccc3F)C2)c1 (stereo not given) | i | 31.1 | i | i | i | i
O=C(Cn1cnc2nc3c(cc2c1=O)CCCC3)N1CCN(c2ccccc2)CC1 | nt | 32 | nt | i | i | i
Cc1ccc(S(=O)(=O)N(C)c2ccc(C)c([N+](=O)[O-])c2)cc1 | 80 | i | i | i | i | i
SMILES | TRPV1 PAM | TRHR enhancer | TRPV1 ag | TRPML1 inh | TRHR agonist | TRPML1 ag
COc1cc(Cl)c(C)cc1NC(=O)COc1ccccc1[N+](=O)[O-] | i | 32 | i | i | i | i
Cc1ccc(S(=O)(=O)c2c(N)n(Cc3ccco3)c3nc4ccccc4nc23)cc1C | i | i | i | i | i | i
CCC(=O)Nc1sc2c(c1C(N)=O)CCN(Cc1ccccc1)C2 | i | i | i | i | 39 | i
Cc1ncoc1C(=O)N1CCCC(CCC(=O)NCc2ccc(F)c(F)c2)C1 (stereo not given) | i | i | i | i | i | i
Cn1c(=O)c(NCCO)c2c3c(cccc31)C(=O)c1ccccc1-2 | nt | i | nt | i | 268.9 | 92.7
O=C(COc1ccccc1C(=O)Nc1ccccc1)Nc1cccc([N+](=O)[O-])c1 | nt | nt | nt | nt | nt | i
CCCCN(CCCC)CC(O)c1cc(Cl)cc2c1-c1ccc(Cl)cc1C2=Cc1ccc(Cl)cc1 (stereo not given) | nt | nt | nt | nt | nt | i
CC(=O)Nc1sc(N/N=C/c2ccccc2)nc1-c1ccc(C)cc1 | i | i | i | i | i | i
COc1ccc(NC(=O)CCc2c(C)nc3cc(-c4cccc(F)c4)nn3c2C)cc1Cl | nt | 40.5 | nt | i | i | i
CCc1ccc(NC(=O)Cn2c(=O)c(CNc3ccccc3)cc3cc(OC)c(OC)cc32)cc1 | nt | i | nt | i | i | i
Cc1cn(C)c(CC(=O)Nc2cccc(C#N)c2)c1C(=O)O | nt | 32 | nt | i | i | i
COc1ccc(C(=O)O)cc1NC(=S)NC(=O)/C=C/c1ccc(C(C)C)cc1 | i | 32.2 | i | i | i | i
Cc1ccc(Nc2nc(C#N)nc(NC3CCCC3)n2)cc1 | nt | i | nt | nt | i | nt
CC(C)(C)c1ccc(OCCNC(=O)Cc2ccc(F)cc2)cc1 | i | i | 91 | i | i | i
O=S(=O)(c1ccc(Cl)cc1)N1CCN(c2nc(-c3ccc(F)cc3)nc3cc(Cl)ccc23)CC1 | nt | i | nt | i | i | i
COc1ccc(S(=O)(=O)N2CCN(C(=O)c3cc(-c4ccccc4OC)n[nH]3)CC2)cc1 | i | i | 82 | i | i | i
N#Cc1ccccc1S(=O)(=O)N1CCN(S(=O)(=O)c2ccc3c(c2)OCCO3)CC1 | nt | i | nt | nt | i | nt
Cc1nc2c(n1C1CCCCC1)C(=O)c1ccccc1C2=O | i | i | i | i | i | 65
CN1CCC(=O)N(C(CSc2ccc(Br)cc2)c2ccccc2)CC1 (stereo not given) | nt | nt | nt | i | nt | i
CCOc1cc(/C=C/C(=O)c2ccc(OC)c(CN3CCOCC3)c2)cc(Br)c1O | i | i | i | i | 40 | i
O=C(COc1ccc(Br)cc1)NCCN1CCCC1 | i | 30 | i | i | i | i
Cc1cccc(N2C(=O)c3cccc4c(N(C)CCO)ccc(c34)C2=O)c1 | i | i | i | i | i | 77
CCOC(=O)c1cc(CC)sc1NC(=O)COC(=O)c1cnccn1 | i | i | i | i | i | i
NC(=O)c1c(NC(=O)CN2CCCC2)sc2c1CCCC2 | i | i | i | i | i | i
O=C1CCC2CCCCC2(O)O1 (stereo not given) | i | 33 | i | i | i | i
SMILES | TRPV1 PAM | TRHR enhancer | TRPV1 ag | TRPML1 inh | TRHR agonist | TRPML1 ag
O=C(Nc1cccc(S(=O)(=O)N2CCOCC2)c1)C(c1ccccc1)N1CCCCC1 (stereo not given) | i | i | i | i | i | i
COc1ccc(CNCc2ccccc2)cc1COc1ccc(NC(C)=O)cc1 | nt | nt | nt | nt | nt | i
CCN(CC)/[N+]([O-])=N/OCOC(=O)C(C)c1ccc(CC(C)C)cc1 (stereo not given) | nt | nt | nt | i | nt | i
CCCCCCC[n+]1ccc(C)c2ccccc21 | nt | nt | nt | nt | nt | i
COc1cc2cc(CNc3ccccc3)c(=O)n(CC(=O)Nc3cc(C)cc(C)c3)c2cc1OC | nt | i | nt | i | 34.2 | i
O=c1cc(O)c2c([nH]1)CCC2 | nt | nt | nt | nt | nt | i
N#C/C(=C/c1ccc(-c2ccc(S(N)(=O)=O)cc2)o1)c1nc2ccccc2s1 | i | i | i | i | 93 | 64
CN(C)c1ccc(/C=C/c2ncnc3ccccc23)cc1 | nt | nt | nt | nt | nt | 82
CC(C)c1ccc(NCCC(=O)c2cccs2)cc1 | i | i | 90 | i | i | i
CCn1ncc(Cl)c1C(=O)NC(=S)Nc1ccccc1Br | i | i | i | i | i | i
